Compound activity: PubChem, several laboratories
A selection: hits, their analogues and other compounds. The true share with any hit is near 0.97%.
S1P3 antag-1 – blocks the human S1P3 receptor | Q99500 | CHO S1P3 NFAT-BLA reporter, FRET fluorescence, antagonist mode | inhibition, % at 4.98 µM | 170,000 tested, 0.27% active;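 active = inhibition above the plate cutoff, the mean inhibition of test wells on that plate plus 3 SD, cut at about 28% in these data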;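 note: cells challenged with S1P at its EC80 of 0.8 µM; blue over green emission ratio from cleaved BLA substrate after 4 h stimulation; 0% = S1P-stimulated wells and 100% = unstimulated DMSO-only wells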
S1P4 agonist – human S1P4 receptor agonism; 220,000 tested, 0.35% active; O95977; AID 1509; activation, % at 4.98 µM; S1P4-expressing cell line, agonist reporter assay; in the data active = activation above about 11%;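 note: 0% = DMSO vehicle and 100% = reference agonist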
Target sequence (O95977 whole entry, looked up): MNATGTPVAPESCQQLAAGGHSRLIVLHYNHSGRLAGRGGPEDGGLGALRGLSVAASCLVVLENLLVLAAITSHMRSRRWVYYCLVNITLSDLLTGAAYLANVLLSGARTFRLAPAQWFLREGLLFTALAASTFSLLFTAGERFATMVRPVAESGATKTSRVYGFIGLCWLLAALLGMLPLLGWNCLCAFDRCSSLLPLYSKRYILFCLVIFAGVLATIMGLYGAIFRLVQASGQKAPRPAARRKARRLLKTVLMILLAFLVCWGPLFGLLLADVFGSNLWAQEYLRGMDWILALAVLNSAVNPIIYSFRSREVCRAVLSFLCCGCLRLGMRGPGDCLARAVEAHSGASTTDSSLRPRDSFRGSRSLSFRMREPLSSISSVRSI
S1P4 antagonist – human S1P4 receptor antagonism; S1P4-expressing cells, antagonist mode, reporter read-out; inhibition, % at 4.98 µM; 220,000 tested, 0.26% active; in the data active = inhibition above about 29%;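 note: 0% = wells stimulated with agonist and 100% = vehicle wells without agonist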
AI-2 QS modul – Vibrio harveyi AI-2 quorum sensing modulation; Vibrio harveyi JMH597 AI-2 luminescence/OD600 ratio, 9 h; stronger effect = lower value; strain lacks LuxN and CqsS sensors; 0 = neutral-control median; 300,000 tested, 0.4% active; AID 2094; activity change, % at 7.5 µM; in the data active = activity change below about -75%, passing the limit was not always enough;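 note: luminescence divided by OD600 gain over 9 h not by final OD600 alone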
Hsp70 activator – Hsp70 transcriptional activation, primary screen. HeLa Hsp70 promoter luciferase reporter, luminescence; scaled: vehicle 0, proteasome-inhibitor control 100%. activation, % at 10 µM. 200,000 tested, 0.04% active. AID 1203;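 active = activation above the mean across all tested compounds plus 3 SD, cutoff set per campaign, cut at about 5.5% in these data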;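 note: 100% = MG132 at 30 µM as the positive control and 0% = DMSO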
S1P3 antag-2 – human S1P3 receptor antagonism, confirmation. inhibition, % at 4.98 µM. shares compounds with S1P3 antag-1. AID 1429. CHO S1P3 NFAT-BLA reporter, FRET, antagonist mode. 240 tested, 30% active;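 active = inhibition above the hit threshold that was computed for the earlier primary screen, cut at about 30% in these data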;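 note: 0% = S1P-stimulated wells and 100% = unstimulated DMSO-only wells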
S1P4 agonist cf – human S1P4 agonism, confirmation; shares compounds with S1P4 agonist; S1P4 agonist cell-based reporter assay; 740 tested, 7% active; activation, % at 4.98 µM; AID 1523; in the data active = activation above about 12%;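 note: 0% = vehicle and 100% = full reference agonist response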
S1P1 ag – counter-screen for S1P4 agonists: agonists of human S1P1; activation, % at 4.98 µM; S1P1 agonist cell-based assay, activation; 740 tested, 4% active; AID 1563; shares compounds with S1P4 agonist; in the data active = activation above about 21%;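 note: 0% = vehicle wells and 100% = reference agonist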
S1P4 antag cf – confirmation of human S1P4 receptor antagonists; inhibition, % at 4.98 µM; 520 tested, 71% active; shares compounds with S1P4 antagonist; S1P4-expressing cell line, antagonist mode, reporter read-out; in the data active = inhibition above about 30%
S1P1 antag – human S1P1 antagonism as S1P4 antagonist counter-screen | shares compounds with S1P4 antagonist | cell-based S1P1 antagonist counterscreen, inhibition | inhibition, % at 4.98 µM | 520 tested, 37% active | AID 1564; in the data active = inhibition above about 40%;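 note: receptor stimulated with S1P near its EC80; 0% = agonist stimulated wells and 100% = vehicle only wells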
Active calls of the source: *.

`Cc1ccc(-c2cn3nc(-c4ccccc4)c(-c4ccccc4)nc3n2)cc1` gave S1P3 antag-1 50*, S1P4 agonist 0, S1P4 antagonist 14, AI-2 QS modul 33 and S1P3 antag-2 9.
CC(=O)Nc1ccc(S(=O)(=O)Nc2cccc(-c3csc(C)n3)c2)cc1 was read as S1P3 antag-1 7, S1P4 agonist 0, S1P4 antagonist 1, AI-2 QS modul 15 and Hsp70 activator 0.
`COc1ccc(C(=O)OCn2nnc3ccccc3c2=O)cc1OC` gave S1P3 antag-1 27, S1P4 agonist 1, S1P4 antagonist 6, AI-2 QS modul 25 and Hsp70 activator 0.
For CCN1/C(=C/c2ccc3cc(C)ccc3[n+]2CC)Sc2cc(C)ccc21 the results were S1P3 antag-1 39*, S1P4 agonist -1, S1P4 antagonist -10, Hsp70 activator 0 and S1P3 antag-2 21.
Cc1c(C(=O)Nc2ccccn2)sc2nc3n(c(=O)c12)CCC3 was read as AI-2 QS modul 37.
For COc1cccc(NC(=O)CC(=O)c2ccccc2)c1 the results were AI-2 QS modul -22.
COc1ccc(N2CCN(C(=O)c3ccc(NC(=O)C4=CSCCO4)cc3)CC2)cc1 was read as AI-2 QS modul 20.
For CC(=O)c1ccc(Nc2c3c(nc4ccccc24)CCCC3)cc1 the results were S1P3 antag-1 29*, S1P4 agonist 27*, S1P4 antagonist -21, AI-2 QS modul 7, S1P3 antag-2 -1, S1P4 agonist cf -1 and S1P1 ag -2.
`Cc1cc(C)c(NC(=O)COc2nncc3ccccc23)c(C)c1` gave S1P3 antag-1 -9, S1P4 agonist 2, S1P4 antagonist -27, AI-2 QS modul 16 and Hsp70 activator 0.
CCOC(=O)COc1cccc2c(=O)n(CC(=O)NCc3ccc(F)cc3)ccc12 was read as S1P3 antag-1 30*, S1P4 agonist -1, S1P4 antagonist 33*, AI-2 QS modul 7, S1P3 antag-2 0, S1P4 antag cf 30* and S1P1 antag 73*.
For Cn1c(-c2c(N)n(-c3ccccc3)c3nc4ccccc4nc23)nc2ccccc21 the results were S1P3 antag-1 68*, S1P4 agonist 1, S1P4 antagonist 20, AI-2 QS modul 56, Hsp70 activator 0 and S1P3 antag-2 45*.
Screening CC(C)(C)c1ccc(COC(=O)Nc2ccc(F)cc2)cc1 returned S1P3 antag-1 12, S1P4 agonist -1, S1P4 antagonist -18, AI-2 QS modul -51 and Hsp70 activator 0.
For CCN(CC)c1ccc(/C=C/c2cc(-c3ccccc3)c3ccccc3n2)cc1 the results were S1P3 antag-1 76*, S1P4 agonist 8, S1P4 antagonist 46*, AI-2 QS modul 25, S1P3 antag-2 90*, S1P4 antag cf 91* and S1P1 antag 104*.
For Cc1ccc(S(=O)(=O)NCc2ccncc2)c(C)c1C the results were S1P3 antag-1 35*, S1P4 agonist 0, S1P4 antagonist -21, AI-2 QS modul -9, Hsp70 activator 0 and S1P3 antag-2 17.
Screening CC(C)c1ccc(/C=C/C(=O)NCCC2=CCCCC2)cc1 returned S1P3 antag-1 30*, S1P4 agonist -1, S1P4 antagonist -23, AI-2 QS modul 6, Hsp70 activator 0 and S1P3 antag-2 -10.
Screening C=CC[n+]1c(/C=C/c2ccc(OC(C)=O)c(OC)c2)ccc2ccccc21 returned AI-2 QS modul 7.
For COCC(C)NCC(=O)NC(C)CCc1ccccc1 (stereo not drawn) the results were S1P3 antag-1 3, S1P4 agonist 0, S1P4 antagonist -7, AI-2 QS modul -1 and Hsp70 activator 0.
Screening CN(C(=O)CC1C(=O)NCCN1CC(c1ccccc1)c1ccccc1)C(C1CC1)C1CC1 (stereo not drawn) returned S1P3 antag-1 29*, S1P4 agonist -1, S1P4 antagonist 7, AI-2 QS modul 19 and S1P3 antag-2 3.
For O=C(c1cc(C(=O)N2CCOCC2)c2nc3ccccc3n2c1)c1cc(Cl)cc(Cl)c1O the results were S1P3 antag-1 31*, S1P4 agonist -1, S1P4 antagonist -42, AI-2 QS modul 18 and S1P3 antag-2 -18.
`CC(C)(C)c1ccc(OCC(=O)Nc2ccncc2)c(Br)c1` gave AI-2 QS modul 19.
CCOC(=O)c1ccc(NC(=O)CC2C(=O)N(c3ccc(F)cc3)C(=O)N2CCC(C)C)cc1 (stereo not drawn) was read as S1P4 agonist -1, S1P4 antagonist 3, AI-2 QS modul -3 and Hsp70 activator 0.
CN(C)c1ccc(/C=C/c2ccc3ccccc3n2)cc1 was read as S1P3 antag-1 46*, S1P4 agonist 20*, S1P4 antagonist 32*, AI-2 QS modul 0, S1P3 antag-2 45*, S1P4 agonist cf 5, S1P1 ag -18, S1P4 antag cf 63* and S1P1 antag 44*.
Screening CCCOc1ccc(Cl)cc1/C=C1/C(=O)ON=C1C returned AI-2 QS modul 4.
CCCCN1/C(=C/c2ccc3ccccc3[n+]2CC)Sc2ccccc21 was read as S1P3 antag-1 30*, S1P4 agonist -3, S1P4 antagonist -18, AI-2 QS modul 27, Hsp70 activator 0 and S1P3 antag-2 21.
For CCCC[C@@H]1C[C@H]1[C@@H](NC(=O)c1cccs1)c1ccc(Cl)cc1 the results were S1P3 antag-1 48*, S1P4 agonist 1, S1P4 antagonist 9, AI-2 QS modul 7, Hsp70 activator 0 and S1P3 antag-2 69*.
O=C1N/C(=N\S(=O)(=O)Cc2ccccc2)S/C1=C/c1cc([N+](=O)[O-])ccc1O was read as S1P3 antag-1 32*, S1P4 agonist 0, S1P4 antagonist 44*, AI-2 QS modul 18, S1P3 antag-2 25, S1P4 antag cf 59* and S1P1 antag 50*.
